# Bioassay records as filed in PubChem.
# DUX4 txn inh = blocks DUX4-driven transcriptional activation | hit rate 0.8% among 37,000 | 293T-iDUX4 ZSCAN4-Gaussia luciferase reporter, 24 h; hits give low values | activity change, negative = inhibition, % (test concentration not listed);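 active = mean inhibition of at least 10% in the main channel, exceeding the control channel by a set limit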;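 note: 0% = median of neutral control wells and -100% = median of positive control wells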
# * hit, by the source's call; ! = not confirmed by another sample. The sample as a whole holds a higher share of hits than the screen did.
SMILES,DUX4 txn inh
COCC(=O)N1[C@H](CO)[C@H]2c3ccccc3N(C)C[C@H]21,-3
O=S(=O)(c1cccc(F)c1)N1[C@@H]2CNC[C@H]1C2c1ccc(-c2cccnc2)cc1 (stereo partly specified),-1
Cc1ccccc1-c1ccc(C2[C@@H]3CN(C(=O)C4CCOCC4)C[C@H]2N3)cc1 (stereo partly specified),1
O=C(C[C@H]1C[C@H]2c3cc(NC(=O)Cc4ccncc4)ccc3O[C@H]2[C@H](CO)O1)NCc1cccc(F)c1,-30*
COCC#Cc1ccc([C@@H]2[C@H]3CN(S(=O)(=O)c4ccc(OC)cc4)CCCCN3[C@H]2CO)cc1,0
COCC#Cc1ccc([C@@H]2[C@@H](CO)N3CCCCN(Cc4ccncc4)C[C@H]23)cc1,24
COc1ccccc1-c1ccc(C2[C@H]3CNC[C@@H]2N3C(=O)Nc2ccccc2F)cc1 (stereo partly specified),13
CC(C)C#Cc1ccc([C@@H]2[C@@H](CO)N3CCCCN(C(=O)c4ccc(F)cc4)C[C@H]23)cc1,0
CNC[C@H]1Oc2ccc(NC(=O)Nc3c(C)noc3C)cc2C(=O)N([C@H](C)CO)C[C@@H]1C,-4
COc1ccc(S(=O)(=O)N2[C@@H]3CNC[C@H]2C3c2ccc(-c3ccncc3)cc2)cc1 (stereo partly specified),13
COc1ccc(S(=O)(=O)Nc2ccc3c(c2)CC(=O)N([C@H](C)CO)C[C@H](C)[C@@H](CN(C)CC2CC2)O3)cc1,1
COc1ccc(NC(=O)N2C[C@@H](O)COC[C@H]3O[C@H](CC(=O)N4CCOCC4)CC[C@@H]32)cc1,15
COc1cccc(C#Cc2ccc3c(c2)[C@@H]2[C@@H](CCN2C(=O)c2ccc(F)cc2)[C@@H](CO)N3)c1,6
O=C(c1ccccc1)N1CC[C@@H]2[C@H](CO)Nc3ccc(C#Cc4cccc(F)c4)cc3[C@@H]21,-40*
Cc1cccc(-c2ccc([C@H]3[C@@H](CO)N4CCCCN(S(=O)(=O)c5ccccc5F)C[C@@H]34)cc2)c1,-3
O=C(Nc1cccc(F)c1)N1CCCCN2[C@H](C1)[C@@H](c1ccc(C#Cc3cccnc3)cc1)[C@@H]2CO,0
C[C@H](CO)N1C[C@H](C)[C@@H](CN(C)Cc2ccc(F)cc2)OCc2ccccc2-c2ccccc2C1=O,16
Cc1ccc(S(=O)(=O)N(C)C[C@@H]2Oc3cc(C#CC4CCCC4)ccc3S(=O)(=O)N([C@@H](C)CO)C[C@H]2C)cc1,-1
CCCNC(=O)N1[C@H](CO)[C@@H](c2ccccc2)C12CN(C(=O)c1cccnc1)C2,9
O=C(c1ccccc1F)N1CC[C@H]2[C@H](CO)Nc3ccc(C#Cc4ccc(F)cc4)cc3[C@H]21,-6
CO[C@@H]1CN(C)C(=O)c2ccc(NC(=O)c3cccc(F)c3)cc2OC[C@@H](C)N(CC2CC2)C[C@H]1C,-5
COc1cccc(-c2ccc(C3[C@H]4CNC[C@@H]3N4Cc3ccccc3F)cc2)c1 (stereo partly specified),7
C[C@@H]1CN([C@H](C)CO)C(=O)CCCn2cc(nn2)CO[C@@H]1CN(C)Cc1cccc(O)c1,-4
O=C(C1CCC1)N1CC[C@@H]2[C@@H](CO)Nc3ccc(-c4cccc(F)c4)cc3[C@@H]21,11
OC[C@@H]1[C@H](c2ccc(C#Cc3ccccc3F)cc2)[C@@H]2CN(Cc3cncnc3)CCCCN12,-5
SMILES,DUX4 txn inh
Cc1ccccc1S(=O)(=O)N1C[C@@H]2N[C@H](C1)C2c1ccc(/C=C/c2ccccc2)cc1 (stereo partly specified),-37*
CCNC(=O)[C@@H]1[C@@H](CO)[C@@H]2Cn3c(ccc(-c4ccccc4F)c3=O)[C@H]1N2CCC(F)(F)F,3
O=C(c1ccncc1)N1CC[C@@H]2[C@@H](CO)Nc3ccc(C4=CCCCC4)cc3[C@@H]21,10
O=C(C[C@@H]1C[C@@H]2c3cc(NC(=O)Cc4ccncc4)ccc3O[C@@H]2[C@@H](CO)O1)NCc1cccc(F)c1,-5
COc1cccc(CN2C[C@@H]3N[C@H](C2)C3c2ccc(-c3ccccc3C)cc2)c1 (stereo partly specified),-35*!
COc1cccc(CN2[C@@H](CO)[C@@H](c3ccccc3)C23CN(C(=O)C2CCC2)C3)c1,-6
C[C@@H]1CN([C@@H](C)CO)C(=O)c2ccccc2-c2ccccc2CO[C@@H]1CN(C)Cc1ccc(-c2ccccc2)cc1,-29*
CC(C)NC(=O)NCC[C@@H]1CC[C@@H](NS(=O)(=O)c2ccc(Oc3ccccc3)cc2)[C@H](CO)O1,-7
COc1ccc2c3c([nH]c2c1)[C@H](CO)N(Cc1ccccc1F)CC31CN(C)C1,-6
CC=Cc1ccc2n(c1=O)C[C@H]1[C@H](CO)[C@@H](C(=O)NCC)[C@@H]2N1C(=O)C1CC1 (mixture of isomers),3
O=C(c1ccc2c(c1)OCO2)N1C[C@@H]2[C@H](c3ccccc31)[C@H](CO)N2Cc1cccnc1,1
COc1ccc2c3c([nH]c2c1)[C@H](CO)N(C(=O)Nc1ccc(F)cc1)CC31CN(S(C)(=O)=O)C1,7
C[C@H]1CN([C@@H](C)CO)C(=O)CCCn2nncc2CO[C@H]1CN(C)Cc1ccc(C(=O)O)cc1,1
C[C@@H]1CN([C@H](C)CO)C(=O)c2ccccc2-c2ccccc2CO[C@@H]1CN(C)Cc1ccc2c(c1)OCO2,-10
COc1ccc(-c2ccc3c(c2)[C@@H]2[C@@H](CCN2S(=O)(=O)c2ccccc2C)[C@@H](CO)N3C)cc1,6
COc1cccc(S(=O)(=O)N2CCCCN3[C@@H](CO)[C@H](c4ccc(-c5cccnc5)cc4)[C@@H]3C2)c1,-4
Cc1cccc(S(=O)(=O)N2CCCCN3[C@@H](CO)[C@H](c4ccc(C#C[C@@H](C)O)cc4)[C@@H]3C2)c1,-26*
C[C@@H]1CCCCO[C@@H](CN(C)S(=O)(=O)c2ccccc2)[C@@H](C)CN([C@H](C)CO)C(=O)c2cc(NC(=O)CCC(F)(F)F)ccc2O1,-4
C[C@H](CO)N1C[C@H](C)[C@@H](CN(C)C(=O)c2cc(Cl)cc(Cl)c2)OCc2ccccc2-c2c(n(C)c3ccccc23)C1=O,13
CC(C)(O)C#Cc1ccc([C@@H]2[C@H]3CN(Cc4ccccc4F)CCCCN3[C@H]2CO)cc1,7
CC(C)NC(=O)N1C[C@@H]2[C@H](c3ccccc31)[C@@H](CO)N2Cc1ccccn1,4
C[C@H](CO)N1C[C@H](C)[C@H](CN(C)C(=O)NC2CCCCC2)OCCCC[C@H](C)Oc2ccc(NC(=O)Nc3cccc4ccccc34)cc2C1=O,5
C[C@@H]1CCCCO[C@@H](CN(C)C(=O)Nc2ccc(F)cc2)[C@H](C)CN([C@@H](C)CO)C(=O)c2cc(NC(=O)NC3CCCCC3)ccc2O1,1
O=S(=O)(c1ccccc1)N1CCCCN2[C@H](CO)[C@H](c3ccc(C#CC4CCCC4)cc3)[C@H]2C1,-19*
Cc1ccccc1-c1ccc(C2[C@@H]3CN(Cc4ccc5c(c4)OCO5)C[C@H]2N3)cc1 (stereo partly specified),-37*!
CC(C)(O)C#Cc1ccc([C@H]2[C@@H](CO)N3CCCCN(C(=O)c4ccc(F)cc4)C[C@@H]23)cc1,7
COc1cccc(CN2[C@@H]3CNC[C@H]2[C@H]3c2ccc(-c3ccccc3OC)cc2)c1,8
C[C@H](NC(=O)C[C@H]1CC[C@@H]2[C@H](COC[C@@H](O)CN2C(=O)Nc2cccc(F)c2)O1)c1ccccc1,5
C(=C\c1ccc(C2[C@@H]3CN(Cc4ccc5c(c4)OCO5)C[C@H]2N3)cc1)/c1ccccc1 (stereo partly specified),-41*!
